# Experimental data as given in PubChem BioAssay (NCATS).
# Several values for one entry are separate records, joined by “and”; a condition that tells them apart may be missing. Equal values may be shown once. Inconclusive results are not listed. Where a call stands in place of a potency, no number is given. Activity calls are given as the source filed them. Unless noted, calls follow the shape of the dose curve; as a rule, active = well fitted curve in the direction sought with a large enough effect; inconclusive = small, poorly fitted or top-dose-only effect, or another doubt; inactive = no such curve, though single readings can be large; an effect the other way counts as inactive or inconclusive.
# Legend:
# [1] = KB-8-5-11 P-gp reporter qHTS against the NCATS DSHEA and TCM libraries (AID 1919977); also: potency is read from the fitted curve at half-maximal effect
# Outline: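 P-gp-overexpressing KB-8-5-11 cells were screened in colchicine-free medium at 500 cells/well, as a titration series. Cells were exposed for 72 h at 37C. Viability was read by CellTiter-Glo luminescence after 30 min at room temperature.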
# [2] = Cell Viability - BJ (AID 421; calls by dose curve;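 also: potency is read from the fitted curve at half-maximal effect; cells exposed to compound for 40 hours at 37 °C before readout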); conditions: BJ fibroblast viability, qHTS
# Outline: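 Cytotoxicity in human BJ foreskin fibroblasts is scored as loss of cellular ATP after a 40-hour exposure, measured by luciferase luminescence. Controls are DMSO and 100 uM tamoxifen.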
# [3] = Cell Viability - HepG2 (AID 433; calls by dose curve;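 also: potency is read from the fitted curve at half-maximal effect; potency for ATP loss meaning cytotoxicity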); conditions: qHTS
# Outline: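 HepG2 cells, 1500 per well, treated 40 hr at 37 °C in complete medium; viability from intracellular ATP by CellTiter-Glo luminescence. Normalized to DMSO and 100 uM tamoxifen; AC50 from Hill fit of qHTS concentration-response.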
# [4] = Cell Viability - SK-N-SH (AID 435; calls by dose curve;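 also: potency is read from the fitted curve at half-maximal effect; compound exposure lasted 40 h at 37 °C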); conditions: SK-N-SH neuroblastoma cell viability qHTS
# Outline: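 SK-N-SH neuroblastoma cells (1500/well) treated 40 h at 37 °C in complete medium; viability read as cellular ATP by CellTiter-Glo luminescence. Normalized to DMSO and 100 uM tamoxifen; AC50 from Hill fits of qHTS concentration-response.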
# [5] = molecular target: Mitogen-activated protein kinase 10 (Mus musculus) (UniProt Q61831); test: JNK3 AlphaScreen Assay (AID 530; active = well fitted curve in either direction with a large enough effect, not every such curve was filed as active;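 also: kinase came from lysate of stimulated human HepG2 cells; signal reports phosphorylation of biotinylated GST-cJun 1-79 at Ser73 with 10 µM ATP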)
# Outline: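 Biotinylated GST-cJun(1-79) served as substrate for JNK3 in HepG2 lysates stimulated with IL-1beta and TNF-alpha. ATP was 10 uM final, pH 7.6. Ser73 phosphorylation was quantified by AlphaScreen (680 nm excitation).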
# [6] = Cell Viability - HUV-EC-C (AID 542); also: nearly all actives have a fitted effect of over 35% in size
# Outline: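 Concentration-dependent ATP loss in HUV-EC-C cells is the measure. Exposure lasts 40 hr at 37 °C; luminescence follows CellTiter-Glo addition, and Hill fits give AC50.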
# [7] = Cell Viability - Renal Proximal Tubule (AID 545); conditions: renal proximal tubule cells viability; at 91.7 µM (top of the series), primary cells of rat origin unless noted; also: nearly all actives have a fitted effect of over 40% in size
# Outline: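 Rat renal proximal tubule primary cells, 1000/well, exposed to compounds for 40 hr at 37 °C in complete medium; cellular ATP read by CellTiter-Glo luminescence. AC50 from concentration-response fitted with standard Hill equation.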
# [8] = Cell Viability - Mesenchymal (AID 546);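 also: cells exposed to compound for 40 hours before reading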
# Outline: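 In this qHTS cytotoxicity format, glomerulus-derived human mesenchymal kidney cells received compound for 40 hr, then luciferase-based ATP quantitation. Concentration-response data were fitted with the Hill equation.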
# [9] = Cellular Toxicity (caspase-3) HepG2 (AID 654);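 also: cells exposed to compound for 16 hours before reading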
# Outline: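 Concentration-response AC50 values reflect caspase-3/7 induction in HepG2 cells after 16 hours of compound exposure, quantified by luminescence from liberated aminoluciferin and referenced to 100 uM tamoxifen as full stimulation.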
# [10] = Cellular Toxicity (caspase-3) Jurkat (AID 655); conditions: Jurkat caspase-3 activation, luminescence, DMSO = 0%, tamoxifen = 100%; at 92.2 µM (top of the series);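 also: cells exposed to compound for 16 h at 37 °C before reading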
# Outline: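 Jurkat cells (5000/well) in complete medium exposed 16 h at 37 C; caspase-3/7 activity read by Caspase-Glo luminescence after 20 min at room temperature. Normalized to DMSO and 100 uM tamoxifen; AC50 from Hill fits.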
# [11] = Cellular Toxicity (caspase-3) HUV-EC-C (AID 656)
# Outline: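 HUV-EC-C cells (1000/well) in complete medium, compound-treated 16 h at 37 °C; caspase-3/7 activity read by Caspase-Glo 3/7 luminescence. Normalized to DMSO (basal) and 100 uM tamoxifen (100%); AC50 from Hill-equation concentration-response fits.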
# [12] = Cellular Toxicity (caspase-3) SHSY5Y (AID 657)
# Outline: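 SH-SY5Y human neuroblastoma cells, 1500/well, exposed to compound for 16 hours at 37 °C in complete medium. Caspase-3/7 activity read by Caspase-Glo luminescence after 1 hr at room temperature, normalized to DMSO and 10 uM staurosporine; AC50 from Hill fit.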
# [13] = Cellular Toxicity (caspase-3) BJ (AID 658)
# Outline: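 Plated BJ cells (1000/well) rested 5 hr, received compound for 16 hr at 37 °C, then Caspase-Glo 3/7 reagent for 1 hr at room temperature before luminescence reading.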
# [14] = Cellular Toxicity (caspase-3) MRC-5 (AID 659)
# Outline: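 Apoptosis readout in MRC-5 cells: luciferase light generated after caspase 3/7 cleaves a peptide-aminoluciferin substrate, measured post 16 hr compound incubation at 37 °C.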
# [15] = Cellular Toxicity (caspase-3) Mesangial (AID 660);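 also: cells exposed to compound for 16 h before the caspase read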
# Outline: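 AC50 values come from Hill-equation fits of caspase 3/7 activation, measured as Caspase-Glo luminescence in human glomerular mesangial cells exposed to compound for 16 h at 37 °C; 100% set by 100 uM tamoxifen.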
# [16] = Cellular Toxicity (caspase-3) SK-N-SH (AID 661)
# Outline: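 Apoptosis readout in SK-N-SH neuroblastoma: Caspase-Glo 3/7 luminescence following 16 hr treatment in complete culture medium. Normalization used DMSO and 10 uM staurosporine controls.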
# [17] = Cellular Toxicity (caspase-3) H-4-II-E (AID 663);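 also: cells exposed to compound for 16 hr before readout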
# Outline: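 Caspase 3/7 activation measured in H-4-II-E cells in complete culture medium after 16 hr treatment at 37 °C, using luciferase-coupled substrate readout; AC50 values come from Hill-equation fits of normalized concentration-response data.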
# [18] = Cellular Toxicity (caspase-3) Renal Proximal Tubule (AID 667); conditions: renal proximal tubule cells; at 91.7 µM (top of the series), primary cells freshly taken from rat, solvent-only wells 0%, staurosporine 100% unless noted;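 also: cells exposed to compound for 16 hours at 37 °C before detection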
# Outline: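 Freshly isolated primary rat kidney proximal tubule cells, 1000/well, treated 16 hr at 37 °C, then Caspase-Glo 3/7 luminescence after 1 hr. Normalized to DMSO and 10 uM staurosporine; AC50 from Hill fit.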
# [19] = qHTS assay for small molecule antagonists of retinoid X receptor alpha signaling (AID 588546; active = well fitted inhibition curve with a large enough effect in the signal ratio, with a control signal flat, not every such curve was filed as active; the % refers to the signal ratio;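 also: cells stimulated with 9-cis-retinoic acid as agonist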); conditions: HEK293T RXRa-UAS-bla, beta-lactamase ratio, antagonist mode; measured here: W530 green channel, cytotoxicity proxy
# Outline: (§1)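 Beta-lactamase reporter inhibition, read as CCF4 fluorescence ratio (ex 405, em 460/530 nm) after 2 h at RT. HEK293T UAS-bla cells, 2500/well, were stimulated with 9-cis-RA at 500 or 100 nM final alongside test compound for 18 h at 37 C.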
# [20] = molecular target: Retinoic acid receptor RXR-alpha (Homo sapiens) (UniProt P19793); test: as above; conditions: HEK293T RXRa-UAS-bla, beta-lactamase ratio, antagonist mode
# Retinoic acid receptor RXR-alpha (Homo sapiens), sequence (P19793 whole entry, looked up): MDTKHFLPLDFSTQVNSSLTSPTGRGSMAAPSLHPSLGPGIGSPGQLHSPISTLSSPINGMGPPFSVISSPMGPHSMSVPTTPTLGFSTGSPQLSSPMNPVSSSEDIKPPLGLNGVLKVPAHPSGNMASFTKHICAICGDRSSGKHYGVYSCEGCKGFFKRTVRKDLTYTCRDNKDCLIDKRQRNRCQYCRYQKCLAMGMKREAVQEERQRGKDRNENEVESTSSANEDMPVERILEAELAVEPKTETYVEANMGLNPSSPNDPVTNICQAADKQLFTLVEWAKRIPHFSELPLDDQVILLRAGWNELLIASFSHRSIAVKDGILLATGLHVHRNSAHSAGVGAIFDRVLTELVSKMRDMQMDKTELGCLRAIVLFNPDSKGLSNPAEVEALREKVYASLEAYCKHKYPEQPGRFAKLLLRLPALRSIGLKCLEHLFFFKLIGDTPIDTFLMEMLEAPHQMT
# Outline: as §1
smiles,measurement,setting,value
CC1=C2[C@H](/C=C(\C)C(=O)O)CC[C@@H](C)[C@H]2CC1,Potency,[1],inactive
CC[C@H](CC[C@@H](C)[C@H]1CCC2C3CCC4C[C@@H](O)CC[C@]4(C)C3CC[C@@]21C)C(C)C (some centres not stated),Potency,[1],inactive
CCCCCCCCCCCCCCCCCCCCCC(=O)O,Potency,[1],inactive
COC(=O)C1=CO[C@@H](C)[C@H]2CN3CCc4c([nH]c5ccccc45)[C@@H]3C[C@H]12,Potency,[1],inactive
C[C@@H]1CC[C@]2(C)CC[C@]3(C)C(=CC(=O)C4[C@@]5(C)CC[C@@H](O)[C@](C)(C(=O)O)C5CC[C@]43C)C2[C@H]1C (some centres not stated),Potency,[1],inactive
O=C(O[C@@H]1Cc2c(O)cc(O)cc2O[C@@H]1c1ccc(O)c(O)c1)c1cc(O)c(O)c(O)c1,Potency,[1],inactive
C[S+](CC[C@H](N)C(=O)O)C[C@H]1O[C@@H](n2cnc3c(N)ncnc32)[C@H](O)[C@@H]1O (some centres not stated),Potency,[1],inactive
O=C(OC[C@H]1O[C@@H](OC(=O)c2cc(O)c(O)c(O)c2)[C@H](OC(=O)c2cc(O)c(O)c(O)c2)[C@@H](OC(=O)c2cc(O)c(O)c(O)c2)[C@@H]1OC(=O)c1cc(O)c(O)c(O)c1)c1cc(O)c(O)c(O)c1,Potency,[1],inactive
O=c1cc(-c2ccc(O)c(O)c2)oc2cc(O[C@@H]3O[C@@H](CO)[C@@H](O)[C@@H](O)[C@H]3O)cc(O)c12,Potency,[1],inactive
CC/C=C\C/C=C\C/C=C\CCCCCCCC(=O)O,Potency,[1],inactive
CCC(/C=C/[C@@H](C)[C@H]1CCC2C3CC=C4C[C@@H](O)CC[C@]4(C)C3CC[C@@]21C)C(C)C (some centres not stated),Potency,[1],inactive
O=c1ccc2ccc(O)cc2o1,Potency,[1],inactive
C=C1CC[C@H](O)C/C1=C\C=C1/CCC[C@]2(C)[C@@H]([C@H](C)CC[C@H](C)C(C)C)CC[C@@H]12,Potency,[1],inactive
COC1=CC(=O)O[C@@H](/C=C/c2ccc3c(c2)OCO3)C1,Potency,[2],> 92 µM (inactive)
same,Potency,[3],> 92 µM (inactive)
same,Potency,[4],> 92 µM (inactive)
same,outcome,[5],inactive
same,Potency,[6],inactive
same,"activity change, negative = cytotoxicity",[7],-14.1% (inactive)
same,outcome,[8],inactive
same,outcome,[9],inactive
same,caspase-3 activation,[10],-10% (inactive)
same,outcome,[11],inactive
same,outcome,[12],inactive
same,outcome,[13],inactive
same,outcome,[14],inactive
same,outcome,[15],inactive
same,outcome,[16],inactive
same,outcome,[17],inactive
same,caspase-3 activation,[18],-22.8% (inactive)
same,max response,[19],10.1%
same,max response,[20],-29.4% (inactive)
same,Potency,[1],inactive
COc1cc2c(cc1O)C[C@H]1c3c(cc(OC)c(O)c3-2)CCN1C,Potency,[1],inactive
O=C(/C=C/c1ccc(O)c(O)c1)OC1[C@H](O)CC(O)(C(=O)O)C[C@@H]1O (some centres not stated),Potency,[1],inactive
C=C[C@H]1CN2CCc3c([nH]c4ccccc34)[C@H]2C[C@@H]1/C(=C\OC)C(=O)OC,Potency,[1],22.4 µM (active)
OC[C@H]1O[C@@H](OC[C@H]2O[C@@H](OC/C=C/c3ccccc3)[C@H](O)[C@@H](O)[C@@H]2O)[C@@H](O)[C@@H]1O,Potency,[1],inactive
O=C(OCC1=C[C@@H](O)[C@@H]2C=CO[C@@H](O[C@@H]3O[C@H](CO)[C@@H](O)[C@H](O)[C@H]3O)[C@H]12)c1ccc(O)cc1,Potency,[1],inactive
O=c1cc(-c2ccc(O)cc2)oc2cc(O[C@@H]3O[C@H](CO)[C@@H](O)[C@H](O)[C@H]3O[C@@H]3OC[C@](O)(CO)[C@H]3O)cc(O)c12,Potency,[1],inactive
O=S(=O)(O)O,Potency,[1],inactive
COc1cc(/C=C/c2ccccc2)oc(=O)c1,Potency,[1],inactive
CC[C@@H]1CN2CC[C@]3(C(=O)Nc4ccccc43)[C@@H]2C[C@@H]1/C(=C\OC)C(=O)OC,Potency,[1],inactive
O=C(/C=C/c1ccc(O)c(O)c1)O[C@@H]1CC(C(=O)O)=C[C@@H](O)[C@H]1O,Potency,[1],inactive
Oc1cc(O)c2c(c1)O[C@@H](c1cc(O)c(O)c(O)c1)[C@H](O)C2,Potency,[1],inactive
CC(C)=CCC[C@](C)(O[C@@H]1O[C@H](CO)[C@@H](O)[C@H](O)[C@H]1O)[C@H]1CC[C@]2(C)[C@@H]1[C@H](O)C[C@@H]1[C@@]3(C)CC[C@H](O)C(C)(C)[C@@H]3[C@@H](O[C@@H]3O[C@H](CO)[C@@H](O)[C@H](O)[C@H]3O)C[C@]12C,Potency,[1],inactive
CCCCCCCCC/C=C/C(=O)CCc1ccc(O)c(OC)c1,Potency,[1],inactive
COc1cc2c(cc1O)CC1NCCc3cc(OC)c(OC)c-2c31 (configuration not stated),Potency,[1],inactive
O=C(/C=C/c1ccc(O)c(O)c1)O[C@H]1[C@H](O)C[C@](O)(C(=O)O)C[C@H]1OC(=O)/C=C/c1ccc(O)c(O)c1,Potency,[1],inactive
COC(=O)C1=CO[C@@H](C)[C@@H]2CN3CC[C@@]4(C(=O)Nc5ccccc54)[C@@H]3CC12 (some centres not stated),Potency,[1],inactive
CCCCCCCC/C=C\CCCCCCCCCCCCCC(=O)O,Potency,[1],inactive
C=C[C@H]1CN2CC[C@@]3(C(=O)Nc4ccccc43)[C@@H]2C[C@@H]1/C(=C\OC)C(=O)OC,Potency,[1],inactive
C[C@@H]1OC(O[C@H]2[C@H](O)[C@@H](O)[C@H](OC[C@H]3O[C@@H](OC(=O)[C@]45CCC(C)(C)C[C@@H]4C4=CCC6[C@@]7(C)CC[C@H](OC8OC[C@H](O)[C@H](O)[C@H]8OC8O[C@@H](C)[C@H](O)[C@@H](O)[C@H]8O)[C@@](C)(CO)C7CC[C@@]6(C)[C@]4(C)CC5)[C@H](O)[C@@H](O)[C@@H]3O)O[C@@H]2CO)[C@H](O)[C@H](O)[C@H]1O (some centres not stated),Potency,[1],inactive
COC1=C(OC)C(=O)C(C/C=C(\C)CC/C=C(\C)CC/C=C(\C)CC/C=C(\C)CC/C=C(\C)CC/C=C(\C)CC/C=C(\C)CC/C=C(\C)CC/C=C(\C)CCC=C(C)C)=C(C)C1=O,Potency,[1],inactive
O=C=NC1CCCCC1,Potency,[2],> 92 µM (inactive)
same,Potency,[3],> 92 µM (inactive)
same,Potency,[4],> 92 µM (inactive)
same,outcome,[5],inactive
same,Potency,[6],inactive
same,"activity change, negative = cytotoxicity",[7],-5.86% (inactive) and -0.993% (inactive)
same,outcome,[8],inactive
same,outcome,[9],inactive
same,caspase-3 activation,[10],-0.599% (inactive) and -1.26% (inactive)
same,outcome,[11],inactive
same,outcome,[12],inactive
same,outcome,[13],inactive
same,outcome,[14],inactive
same,outcome,[15],inactive
same,outcome,[16],inactive
same,outcome,[17],inactive
same,caspase-3 activation,[18],5.04% (inactive) and -5.65% (inactive)
same,max response,[19],-7.8% and -5.15%
same,max response,[20],12.3% (inactive) and -18.1% (inactive)
